Residues, ends and D or L forms follow the SMILES beside them. *: point of attachment. Octanoyl = CCCCCCCC(=O)*
What was measured:
Format in all cases: functional
Plasmodium falciparum [1] = test: GSK_TCMDC: Inhibition of Plasmodium falciparum 3D7 in whole red blood cells, using parasite LDH activity as an index of growth. Test compounds present at 2uM
Plasmodium falciparum [2] = test: GSK_TCMDC: Inhibition of Plasmodium falciparum Dd2 in whole red blood cells, using parasite LDH activity as an index of growth. Test compounds present at 2uM
HepG2 = test: GSK_TCMDC: Percent inhibition of human HepG2 cell line. Test compounds present at 10uM.

SMILES | Inhibition (Plasmodium falciparum [1]) [%] | Inhibition (Plasmodium falciparum [2]) [%] | Inhibition (HepG2) [%]
O=C(Nc1ccccc1C(F)(F)F)Nc1nn(Cc2c(F)cccc2Cl)cc1Br | 100 | 86 | 0
CC1CCC(NCc2ccc3c(CNC4CCC(C)CC4)c(O)ccc3c2O)CC1.Cl (centres undefined) | 100 | 99 | 4
O=C(Nc1ccc(-c2csc(-c3nc4ccccc4[nH]3)c2)cc1)Nc1ccc(Cl)c(Cl)c1 | 93 | 18 | 75
COc1ccccc1NC(=O)Nc1ccc(-c2ccc(-c3nc4cccc(C)c4[nH]3)s2)cc1 | 100 | 99 | 71
COc1cccc(OC)c1-c1ccccc1NC(=O)N1CCCc2cc(C)ccc21 | 82 | 84 | 51
CC(C)N1CCN(C(CN2CCN(CCCOc3ccc4ccccc4c3)CC2)c2ccc(F)cc2)CC1.Cl (centres undefined) | 100 | 91 | 59
CC(C)(CNCc1cc(Cl)cc(Cl)c1)c1nc(-c2ccnc(N)n2)c(-c2ccc(Cl)c(O)c2)[nH]1.Cl | 92 | 2 | 54
CCNC(=O)Nc1ccc(-c2cnc(N)c(-c3nc4ccc(OC)cc4[nH]3)c2)cc1 | 100 | 43 | 51
CCN(CCNC(=O)Cn1c(C)cc2cc([N+](=O)[O-])ccc21)c1cccc(C)c1 | 97 | 95 | 0
CCCCCCCC(=O)N[C@@H](Cc1ccccc1)C(=O)N[C@H](C(=O)O)C(C)C (Octanoyl-Phe-Val-OH) | 89 | 0 | 0
COc1ccc2nccc([C@@H](O)CN3CCC(NC(=O)c4cc5c(F)cc(F)cc5[nH]4)CC3)c2n1 | 100 | 74 | 32
COc1ccc(/C=C/C(=O)NCCCCCN2CCC(c3c[nH]c4ccccc34)CC2)cc1O | 91 | 1 | 9
O=C(NCCN1CCCC1)c1cccc(-c2ccc(-c3nc4cc(C(F)(F)F)ccc4[nH]3)cc2)c1 | 100 | 99 | 34
COc1ccccc1-c1sccc1C(=O)NC1(c2cc(Cl)cc(Cl)c2)CCCC1 | 88 | 95 | 0
COc1ccccc1N1CCN(C(C(=O)NCc2ccc3c(c2)OCO3)c2ccc3c(c2)OCCCO3)CC1 (centres undefined) | 88 | 13 | 15
O=C(C=Cc1ccc(Cl)c(Cl)c1)NCCCCCN1CCC(CCNC(=O)c2ccc3c(c2)OCO3)CC1 | 99 | 2 | 35
O=C(O)C(F)(F)F.OCCC1CCN(Cc2ccc(-c3ccc(-c4nc5ccccc5[nH]4)cc3)cc2)CC1 | 99 | 98 | 35
COc1cc2nc(NCc3ccc(S(N)(=O)=O)cc3)nc(Nc3ccc(Oc4ccccc4)cc3)c2cc1OC | 100 | 100 | 14
OC(CNc1ccnc(Nc2cccc(Cl)c2)n1)c1ccc(C(F)(F)F)cc1 (centres undefined) | 100 | 61 | 13
CC1CN(c2cc(=O)n(Cc3ccc(NC(=O)Nc4ccc(-c5ccccc5)cc4)cc3)cn2)CC(C)N1.O=C(O)C(F)(F)F (centres undefined) | 87 | 20 | 0
C=CCc1cc(Br)ccc1OCCCOc1c(N)nc(N)nc1N.Cl | 92 | 0 | 47
CC[C@@]1(O)C(=O)OCc2c1cc1n(c2=O)Cc2c-1nc1cc3c(cc1c2CN1CCN(C)CC1)OCCO3.Cl | 98 | 97 | 79
COC(=O)c1cc(C(O)CNC(C)CCCc2ccccc2)ccc1O.Cl (centres undefined) | 99 | 97 | 17
O=C(Nc1ccc(-c2ccc(-c3nc4cc(C(F)(F)F)ccc4[nH]3)cc2)cc1)Nc1ccc(F)c(F)c1F | 99 | 100 | 39
CC(CN1CCN(C)CC1)C(=O)Nc1cccc(-c2ccc(-c3nc4ccccc4[nH]3)cc2)c1 (centres undefined) | 95 | 38 | 2
O=C(Nc1ccc(Cl)cc1)N[C@H]1CCN(CCCCCNC(=O)C2CC2c2ccc(Cl)c(Cl)c2)C1 (some centres undefined) | 96 | 1 | 24
COc1cc(C(=O)NC2CCN(Cc3ccccc3)CC2)ccc1-c1nc2cc(Cl)c(Cl)cc2[nH]1 | 100 | 100 | 14
Cc1cc(N[C@@H](Cc2ccccc2)C(=O)NCCc2ccccc2)nc(NCCOc2ccccc2)n1.O=C(O)C(F)(F)F | 95 | 14 | 10

Reference: ChEMBL document CHEMBL1157539, “Thousands of chemical starting points for antimalarial lead identification” (Nature, 2010)
